Consider 58 compounds from PubChem BioAssay AID2553 (Johns Hopkins Ion Channel Center, 2010).

The structures appear in SMILES notation. Out of some 310,000 compounds screened, about 3,300 (1.1%) were called active.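 The calls were made as follows: active = B-score under library mean minus 3 SD, initial fluorescence not abnormally high, positive integrated signal ratio; inactive = the rest.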 The sample as a whole holds a higher share of actives than the screen did.

Chain of Short transient receptor potential channel 6 (Mus musculus) (Q61143 whole entry, looked up): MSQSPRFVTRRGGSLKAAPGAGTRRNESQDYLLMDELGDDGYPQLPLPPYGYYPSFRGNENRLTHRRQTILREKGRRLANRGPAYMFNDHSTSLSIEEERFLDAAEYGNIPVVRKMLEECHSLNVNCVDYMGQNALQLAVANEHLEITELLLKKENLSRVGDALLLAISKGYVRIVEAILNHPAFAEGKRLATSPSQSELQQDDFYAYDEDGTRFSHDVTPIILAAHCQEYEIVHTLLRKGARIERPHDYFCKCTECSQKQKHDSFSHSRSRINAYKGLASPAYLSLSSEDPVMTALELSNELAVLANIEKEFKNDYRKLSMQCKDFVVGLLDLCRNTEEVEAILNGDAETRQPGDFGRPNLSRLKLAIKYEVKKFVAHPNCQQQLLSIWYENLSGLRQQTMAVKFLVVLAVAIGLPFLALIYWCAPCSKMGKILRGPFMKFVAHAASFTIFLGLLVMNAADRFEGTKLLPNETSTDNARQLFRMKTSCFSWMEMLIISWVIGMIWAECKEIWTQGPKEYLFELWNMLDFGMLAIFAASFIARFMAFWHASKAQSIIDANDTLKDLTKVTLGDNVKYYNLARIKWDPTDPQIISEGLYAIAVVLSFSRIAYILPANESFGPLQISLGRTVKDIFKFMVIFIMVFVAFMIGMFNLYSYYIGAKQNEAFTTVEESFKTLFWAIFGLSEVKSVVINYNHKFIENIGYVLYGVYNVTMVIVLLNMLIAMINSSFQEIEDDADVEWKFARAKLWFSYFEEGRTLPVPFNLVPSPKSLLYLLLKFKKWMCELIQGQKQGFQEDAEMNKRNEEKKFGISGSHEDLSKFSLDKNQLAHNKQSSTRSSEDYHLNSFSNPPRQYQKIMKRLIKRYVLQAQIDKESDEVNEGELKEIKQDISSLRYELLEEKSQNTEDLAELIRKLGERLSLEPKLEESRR

This experiment concerns the target Short transient receptor potential channel 6 (Mus musculus) (UniProt Q61143). The experiment is described as follows: mouse TRPC6 channel inhibitors, primary screen, cell-based, HEK293, membrane potential dye (AID 2553).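 As to B-score: B-score derived from integrated fluorescence ratio over the kinetic read; more negative B-score means stronger inhibition of depolarization.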 As to conditions: ACh-evoked depolarization, at 10 µM; hits give low values.
For `O=C(CCCN1C(=O)c2cccc3cccc(c23)C1=O)N1CCN(Cc2ccc3c(c2)OCO3)CC1`, the B-score is -6.03 (active).
For `CCN1CCN(C(C(=O)NC2CCCC2)c2cc3c(cc2[N+](=O)[O-])OCO3)CC1` (stereo not drawn) the value was “inactive”; for `COc1ccccc1Oc1ccc(N2CC(C(=O)OCC(=O)c3ccc(F)cc3)CC2=O)cc1` (stereo not drawn), “inactive”.
In the case of `COc1ccc2[nH]cc(CCN3C(=O)c4ccc(C(=O)O)cc4C3=O)c2c1` it was “inactive”.
For `Cc1cccn2c(=O)c3cc(C#N)c(=O)n(CCCN4CCOCC4)c3nc12` the value was -15.8 (active); for `COC(=O)c1ccc(OC(=O)c2cnccn2)cc1`, “inactive”; for `Cc1nnc(SCC(=O)NCCOc2ccc(Cl)cc2)n1-c1ccccc1`, “inactive”.
In the case of `Cc1c(CCOC(=O)c2cc([N+](=O)[O-])ccc2Cl)sc[n+]1CCCCS(=O)(=O)[O-]`, the B-score entry was “inactive”.
For `CN1CCN(S(=O)(=O)c2cccc(C(=O)N3CCc4ccccc43)c2)CC1`, the B-score result is “inactive”.
In the case of `CCCCN(CCCC)CC(O)Cn1c2ccccc2c(=O)c2ccccc21` (stereo not drawn) it was -5.74 (active).
As for `O=S(=O)(Nc1cccc(Oc2ccc(Cl)cc2)n1)c1ccc(F)cc1`, the B-score entry was “inactive”.
In the case of `O=C1c2ccccc2C(=O)c2c1cccc2N1CCN(CCO)CC1` it was -11.5 (active).
On to `O=S(=O)(c1ccc(Cl)s1)N1CCC2(CC1)OCCO2`, for which the B-score result was “inactive”.
For `Cc1[nH]c2c(C(=O)N3CCCC(CCC(=O)NCc4ccccc4F)C3)cccc2c1C` (stereo not drawn) the value was “inactive”; for `COc1ccnc(Oc2ccccc2)n1`, “inactive”; for `CC(=O)c1ccc(N2CCN(C(=O)C3CCN(S(=O)(=O)c4ccc5c(c4)CC(C)N5C(=O)C4CC4)CC3)CC2)cc1` (stereo not drawn), “inactive”.
In the case of `COc1ccccc1C(CNC(=O)c1cccc(NS(=O)(=O)c2ccc(Br)cc2)c1)N(C)C` (stereo not drawn) it was -5.61 (active); in that of `N=c1c2c3c(sc2ncn1N)CCCCC3`, “inactive”; in that of `O=C(NCc1ccccc1)C1C(=O)N(Cc2ccccc2)C(=O)C1C1(O)CCCC1` (stereo not drawn), “inactive”.
Take `O=C(OCCN1C(=O)c2ccccc2C1=O)Oc1ccccc1`: the B-score result was “inactive”.
In the case of `CCc1ccc(C(=O)NNC(=O)C2CCN(c3ncnc4sc(C)c(C)c34)CC2)cc1` it was “inactive”; in that of `CCCN=C1NC(=O)C(CC(=O)NCCc2ccc(OC)c(OC)c2)S1` (stereo not drawn), “inactive”; in that of `Cc1ccccc1NC(=O)Nc1ccccc1N1CCCCC1`, “inactive”.
For `CCC(C(=O)OCCN(CC)CC)c1ccccc1` (stereo not drawn) the value was “inactive”; for `COc1ccc(C2C(C(C)=O)=C(O)C(=O)N2Cc2cccnc2)cc1` (stereo not drawn), “inactive”; for `COc1ccc([C@@H]2[C@@H]3C(=O)N(C(C)(C)C)C(=O)[C@@H]3[C@]3(Cc4ccccc4)C(=O)N(c4cccc(Br)c4)C(=O)N23)cc1`, “inactive”.
As for `COc1ccc(NC(=O)CSc2nnc(-c3ccccc3F)n2C2CC2)cc1S(N)(=O)=O`, the B-score entry was “inactive”.
For `O=S(=O)(Nc1ccccc1Br)c1cccs1` the value was “inactive”; for `CC(=O)c1ccc(S(=O)(=O)Nc2ccc(C(=O)NCC(c3ccccc3)N(C)C)cc2)cc1` (stereo not drawn), “inactive”; for `CN(C)CCOC(=O)C(c1ccccc1)C1(O)CCCC1` (stereo not drawn), -7.55 (active).
For `Cc1ccc(NC(=S)N(CCN2CCCCC2)Cc2ccco2)cc1C` the value was “inactive”.
For `Cc1cccc(N2CCN(C(C)C(=O)N3CCc4ccccc43)CC2)c1C` (stereo not drawn) the value was “inactive”.
Regarding `COCCCNCCOCCOc1ccc(Cl)cc1Br`, the B-score entry was “inactive”.
For `O=C(c1ccccc1F)N(Cc1ccccc1)Cc1ccccc1` the value was “inactive”; for `O=C1N(c2ccc(Cl)cc2)C(c2ccc(Cl)cc2)N2CCCN12` (stereo not drawn), “inactive”; for `CCCCCCCCn1c2c(c(=N)c3c1CCC3)CCCC2`, -6.1 (active).
In the case of `Cc1ccc(Oc2nc(-c3ccccn3)nc3ccccc23)cc1` it was “inactive”.
In the case of `CCC(c1nnnn1C1CCCC1)N1CCN(C(=O)c2ccco2)CC1` (stereo not drawn) it was “inactive”; in that of `Cn1c(/C(C#N)=C2/CCCCCN2)nc2ccccc21`, -6.04 (active).
On to `Cc1c(CCOC(=O)CC23CC4CC(CC(C)(C4)C2)C3)sc[n+]1Cc1ccc([N+](=O)[O-])cc1`, for which the B-score is -5.88 (active).
For `Cc1cc(C)c(S(=O)(=O)NCCCN2CCOCC2)cc1Br` the value was “inactive”; for `CCOc1ccc2nc(NC(=O)c3cc([N+](=O)[O-])ccc3N3CCOCC3)sc2c1`, “inactive”.
For the compound `COc1ccc(NC(=O)CN(C)C(=O)c2ccc(COc3ccccc3)o2)cc1`, the B-score entry was “inactive”.
In the case of `OCCC1CN(Cc2ccc3nsnc3c2)CCN1C1CCCC1` (stereo not drawn) it was -6.69 (active); in that of `CCN(CC)CCCNC(=O)COc1ccc2oc3c(c2c1)CCCC3`, “inactive”; in that of `CC1CN(C(=O)c2cc(COc3c(F)cccc3F)on2)CCN1C` (stereo not drawn), “inactive”.
`Cc1cc(S(=O)(=O)NCC(C)C)ccc1OCC(=O)NC1CC1`: the B-score result was “inactive”.
For the compound `Cc1csc2ncc(C(=O)N(Cc3ccccc3)c3ccccn3)c(=O)n12`, the B-score entry is “inactive”.
For `Cc1ccc(NC(=O)CN(C)Cc2ccc(F)cc2)c([N+](=O)[O-])c1` the value was “inactive”; for `Cc1onc(C(=O)NN)c1C(=O)N1CCN(C(c2ccccc2)c2ccccc2)CC1`, “inactive”; for `O=C(C1CCN(S(=O)(=O)Cc2ccccc2)CC1)N1CCCc2ccccc21`, -5.01 (active).
For `CCN1C(=S)N[C@@H](CCc2ccccc2)[C@H](C(=O)OC)[C@H]1C` the value was “inactive”; for `Cc1cccc(NC(=O)Nc2ccc3c(c2)OCO3)n1`, “inactive”; for `CCc1ccc2nc(N(CCCN(C)C)C(=O)c3ccc4c(c3)OCCO4)sc2c1`, -6.22 (active).
In the case of `O=C(NC1C2CC3CC(C2)CC1C3)c1ccc(N2CCNCC2)c([N+](=O)[O-])c1` (stereo not drawn), the B-score is -6.41 (active).
In the case of `O=C(CSc1nnc(SCc2ccc(Cl)cc2)s1)N/N=C/c1ccccc1Cl` it was “inactive”; in that of `Cc1cc2oc3ccc(NCCC4CCCN4C)cc3c(=O)c2cc1C` (stereo not drawn), -9.21 (active).
Consider `COc1ccc(-c2nonc2NC(=O)c2oc3ccc(F)cc3c2C)cc1OC`, for which the B-score entry was “inactive”.
